In PubChem BioAssay AID1159580 (chemical genetic matrix, 2015):
“And” between values parts separate entries of the source, which are not always exact repeats. Equal entries are not always repeated. Among all 5,500 compounds or so, about 2,000 (36%) were called active. Another 18% or so got no clear call; they are omitted. No stated cut-off is given here; in the data, active means normalized growth mostly below about 0.91 (no sharp cut-off); inconclusive means no clear call, values can overlap the other calls; inactive means mostly above about 0.92. The list shows a part of the results.

Assay: chemical genetic growth profiling, strain panel (AID 1159580);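 further: tested at 20 µM; growth read once vehicle control cultures reached saturation at 30 °C; 1 = growth at the plate median or of vehicle wells; lower values mean less growth of the strain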
Details: S. cerevisiae deletion strains, growth OD

Measured: normalized growth

Cc1cc(CC(=O)O)n(C)c1C(=O)c1ccc(Cl)cc1
inactive: locus YAL013W, strain DEP1, active compounds read low 1 | locus YAL021C, strain ccr4, active compounds read low 1 | locus YAL026C, strain drs2, active compounds read low 1.04 | locus YAL030W, strain snc1, active compounds read low 1.01 | locus YBL061C, strain skt5, active compounds read low 1.04 | locus YBR009C, strain hhf1, active compounds read low 0.999 | locus YBR021W, strain FUR4, active compounds read low 0.979 | locus YBR023C, strain chs3, active compounds read low 1.03 | locus YBR171W, strain sec66, active compounds read low 1.04 | locus YBR229C, strain ROT2, active compounds read low 0.997 | locus YBR231C, strain swc5, active compounds read low 1.02 | locus YBR279W, strain paf1, active compounds read low 1.02 | locus YCL011C, strain gbp2, active compounds read low 1.03 | locus YCL016C, strain dcc1, active compounds read low 1.04 | locus YCL029C, strain bik1, active compounds read low 1.02 | locus YCL061C, strain MRC1, active compounds read low 1.03 | locus YCL069W, strain vba3, active compounds read low 1.04 | locus YCR088W, strain abp1, active compounds read low 1.03 | locus YDL005C, strain med2, active compounds read low 1.02 | locus YDL035C, strain GPR1, active compounds read low 0.989 | locus YDL040C, strain nat1, active compounds read low 1.02 | locus YDL074C, strain BRE1, active compounds read low 0.978 | locus YDL101C, strain DUN1, active compounds read low 1 | locus YDL134C, strain PPH21, active compounds read low 1 | locus YDL185W, strain tfp1, active compounds read low 0.997 | locus YDL192W, strain arf1, active compounds read low 1.01 | locus YDR001C, strain nth1, active compounds read low 1.02 | locus YDR069C, strain doa4, active compounds read low 1.01 | locus YDR101C, strain arx1, active compounds read low 1.01 | locus YDR137W, strain rgp1, active compounds read low 1.04 | locus YDR150W, strain NUM1, active compounds read low 0.998 | locus YDR159W, strain sac3, active compounds read low 1.02 | locus YDR162C, strain NBP2, active compounds read low 0.997 | locus YDR195W, strain ref2 1.02 | locus YDR297W, strain sur2, active compounds read low 1.03 | locus YDR318W, strain mcm21, active compounds read low 1 | locus YDR334W, strain swr1, active compounds read low 1.03 | locus YDR335W, strain msn5, active compounds read low 1.03 | locus YDR388W, active compounds read low 0.998 | locus YDR392W, strain spt3, active compounds read low 1.02 | locus YDR502C, strain sam2, active compounds read low 0.995 | locus YEL003W, strain gim4, active compounds read low 1.02 | locus YEL037C, strain rad23, active compounds read low 1.02 | locus YEL061C, strain CIN8 (second series), active compounds read low 1.03 | locus YEL061C, strain CIN8, active compounds read low 1 | locus YER015W, strain faa2, active compounds read low 1.03 | locus YER016W, strain bim1, active compounds read low 1.04 | locus YER110C, active compounds read low 1 | locus YER111C, strain swi4, active compounds read low 1.02 | locus YER155C, strain BEM2 (second series), active compounds read low 1.01 | locus YER155C, strain BEM2, active compounds read low 0.982 | locus YER167W, strain BCK2, active compounds read low 0.992 | locus YFR010W, strain ubp6, active compounds read low 1.01 | locus YGL078C, strain dbp3, active compounds read low 1 | locus YGL086W, strain mad1, active compounds read low 0.998 | locus YGL167C, strain pmr1, active compounds read low 1.02 | locus YGL173C, strain kem1, active compounds read low 1.02 | locus YGL227W, strain vid30, active compounds read low 1.02 | locus YGL240W, strain doc1, active compounds read low 1 | locus YGL248W, strain PDE1, active compounds read low 0.998 | locus YGL253W, strain hxk2, active compounds read low 1.04 | locus YGR078C, strain PAC10, active compounds read low 0.988 | locus YGR135W, strain pre9, active compounds read low 0.988 | locus YGR229C, strain SMI1, active compounds read low 0.998 | locus YGR252W, strain gcn5, active compounds read low 0.945 | locus YHR013C, strain ard1, active compounds read low 1.05 | locus YHR027C, strain rpn1, active compounds read low 1.02 | locus YHR030C, strain SLT2, active compounds read low 1 and 1.02 | locus YHR079C, strain IRE1 (second series), active compounds read low 1 | locus YHR079C, strain IRE1, active compounds read low 1.02 | locus YHR094C, strain hxt1, active compounds read low 1 | locus YHR129C, strain ARP1, active compounds read low 0.998 | locus YHR142W, strain chs7, active compounds read low 1.05 | locus YHR200W, strain rpn10, active compounds read low 1.01 | locus YIL066C, strain RNR3, active compounds read low 0.994 | locus YIL073C, strain SPO22, active compounds read low 1.02 | locus YIL125W, strain kgd1, active compounds read low 1.01 | locus YIR030C, strain dcg1, active compounds read low 1.01 | locus YJL092W, strain hpr5, active compounds read low 1.03 | locus YJL095W, strain BCK1 (second series), active compounds read low 1.03 | locus YJL095W, strain BCK1, active compounds read low 0.959 and 1.01 | locus YJL115W, strain asf1, active compounds read low 1.01 | locus YJL129C, strain trk1, active compounds read low 1.06 | locus YJL134W, strain LCB3, active compounds read low 1 | locus YJL154C, strain vps35, active compounds read low 1.02 | locus YJL164C, strain tpk1, active compounds read low 1.02 | locus YJL166W, strain qcr8, active compounds read low 1.03 | locus YJL168C, strain set2, active compounds read low 1.01 | locus YJL187C, strain SWE1 (second series), active compounds read low 0.998 | locus YJL187C, strain SWE1, active compounds read low 1.01 | locus YJR043C, strain POL32, active compounds read low 0.997 | locus YJR066W, strain TOR1, active compounds read low 0.954
